In PubChem BioAssay (NCI):
This is part of a sample that, as a whole, favours compounds with a hit. Of some 79,000 tested, about 15% had one in any assay. No stated cut-off is given here; in the data, active means growth inhibition above about 70%; inactive means the rest.

Columns and labels:
[1] = NCI Yeast Anticancer Drug Screen. Data for the rad50 strain (AID 155);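 further: 0% = growth of vehicle-only cultures of the same strain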; details: S. cerevisiae rad50 strain growth inhibition; at 50.0 µM; active compounds read high
In short: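 Cells are treated with compound, grown, and their growth is then scored against vehicle-only cultures of the same repair-deficient yeast strain.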

[2] = NCI Yeast Anticancer Drug Screen. Data for the mec2-1 strain (AID 157); details: S. cerevisiae mec2-1 strain, at 50.0 µM, active compounds read high
In short: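 Each compound was tested on mec2-1 yeast, a strain altered in DNA damage repair or cell cycle control. Growth inhibition is reported relative to vehicle.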

[3] = NCI Yeast Anticancer Drug Screen. Data for the sgs1 mgt1 strain (AID 161);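 further: 0% = growth of cultures given vehicle only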; details: S. cerevisiae sgs1 mgt1 strain, at 50.0 µM, active compounds read high
In short: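 Inhibition of yeast growth, normalised to vehicle-treated controls, is reported for a strain bearing genetic alterations in DNA damage repair.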

[4] = NCI Yeast Anticancer Drug Screen. Data for the cln2 rad14 strain (AID 165);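 further: 0% = growth equal to vehicle treated cultures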; details: S. cerevisiae cln2 rad14 strain, at 50.0 µM, active compounds read high
In short: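 Test compounds were added to cln2 rad14 yeast cultures; inhibition of growth was then determined by comparison with vehicle treatment.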

[5] = NCI Yeast Anticancer Drug Screen. Data for the bub3 strain (AID 167); details: S. cerevisiae bub3 mutant strain, at 50.0 µM, active compounds read high
In short: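 Part of a panel of yeast mutants defective in DNA damage repair or cell cycle regulation. Each strain is grown with compound, and inhibition is calculated relative to solvent-treated cultures.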

[6] = NCI Yeast Anticancer Drug Screen. Data for the mlh1 rad18 strain (AID 175); details: S. cerevisiae mlh1 rad18 strain growth inhibition; at 50.0 µM; active compounds read high
In short: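 Inhibition values reflect reduced growth of mutant yeast versus vehicle-treated controls following compound exposure; the mutations affect DNA damage repair.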

Measured: growth inhibition

O=[N+]([O-])c1cccc2nc3ccccc3c(NCCc3ccccn3)c12
inactive: [1] 13.3% | [2] -19.9% | [3] 20.6% | [4] -32.4% | [5] -17.1% | [6] 13.8%

O=C1c2ccccc2C(=O)N1CCOCCOCCOCCN1C(=O)c2ccccc2C1=O
inactive: [1] 9.4% | [2] -5.95% | [3] -0.75% | [4] -12.3% | [5] -2.75% | [6] -36%

Nc1ccccc1C(=O)Nc1ccccn1
inactive: [1] 4.05% | [2] -1.1% | [3] 0.5% | [4] 5.35% | [5] 0.45% | [6] -6.25%

Cn1c(=O)c2nsnc2n(C)c1=O
inactive: [1] -21.1% | [2] -11% | [3] -14.2% | [4] -25.3% | [5] -3.7% | [6] 14.1%

CN(c1ccccc1)S(=O)(=O)c1cccc([N+](=O)[O-])c1
inactive: [1] -25.3% | [2] -44.5% | [3] 0% | [4] -9.5% | [5] 24.3% | [6] -1.55%

NC(=O)NCSCNC(N)=O
inactive: [1] -0.7% | [2] -0.2% | [3] -7.35% | [4] 8.15% | [5] -2.75% | [6] 4.5%

CCCC(=O)Nc1ccc2c(ccn2COC)c1
inactive: [1] -37.2% | [2] -2.2% | [3] -2.05% | [4] 8.7% | [5] 8.45% | [6] -18.2%

COc1cc(=O)n(-c2ccccc2)nc1C#N
inactive: [1] 2.25% | [2] -0.7% | [3] 1.35% | [4] -46.1% | [5] 8.85% | [6] -1.2%

CSc1nc(C)c(CCOC(C)=O)c(Cl)n1
inactive: [1] -18.1% | [2] -19.4% | [3] -16.2% | [4] -0.25% | [5] 17.1% | [6] 4.25%

O=C(NCC1CC1)NC(=O)c1c(F)cccc1Cl
inactive: [1] -1.2% | [2] -13% | [3] 12.6% | [4] 20.8% | [5] 36.6% | [6] 9.65%

CC(C)OP(=O)(OC(C)C)/C(N)=N/Nc1ccc([N+](=O)[O-])cc1
inactive: [1] 25.6% | [2] -0.2% | [3] -5.6% | [4] 2.65% | [5] -3.95% | [6] -7.7%

CN(Cc1ccccc1)C(=O)Nc1ccc(F)c([N+](=O)[O-])c1
inactive: [1] 7.95% | [2] 28.6% | [3] 21.9% | [4] -4.2% | [5] 50.6% | [6] 16.2%

CCC1(C)C(=O)SC(=S)N1C (stereo unspecified)
inactive: [1] 4.4% | [2] -0.2% | [3] -4.9% | [4] -8.4% | [5] -0.7% | [6] 5.6%

CCOC(=O)CNC(=O)C(Cc1ccccc1)NC(=O)c1ccccc1[N+](=O)[O-] (stereo unspecified)
inactive: [1] 22.8% | [2] 14.3% | [3] 16% | [4] 15.8% | [5] -1.25% | [6] 15.8%

CCCCCCC(c1c(O)cc(C)[nH]c1=O)c1c(O)cc(C)[nH]c1=O
inactive: [1] -6.55% | [2] -8.5% | [3] 9.55% | [4] -8.4% | [5] -12.8% | [6] -11.9%

c1ccc2c(c1)NC(C1OC3CCCN3C1C1Nc3ccccc3S1)S2 (stereo unspecified)
inactive: [1] -43.2% | [2] -6% | [3] -28.6% | [4] -1.5% | [5] -14.1% | [6] -24.4%

O=C1C2=C(Nc3ccccc3N2)OC1c1ccc2c(c1)OCO2 (stereo unspecified)
inactive: [1] 4.15% | [2] -9.95% | [3] -20.1% | [4] -7.9% | [5] -29.4% | [6] -0.1%

O=C(Nc1cccc(Cl)c1)Oc1cccnc1
inactive: [1] -5.1% | [2] -29.9% | [3] 7.7% | [4] -4.55% | [5] -2.85% | [6] -12.6%

C=C1C(=O)OC2CC(=C)C3CC=C(C)C3CC12 (stereo unspecified)
inactive: [1] 41.8% | [2] 21.5% | [3] 19% | [4] 41.6% | [5] 25.8% | [6] 44.1%

CC(C)CCOC(=O)NC1c2ccccc2Oc2ccccc21
inactive: [1] -10% | [2] 3.55% | [3] 3.65% | [4] 18% | [5] 0.1% | [6] -1.3%

NC(=O)N(CCO)/N=C/c1ccc([N+](=O)[O-])o1
inactive: [1] 42.3% | [2] 15.7% | [3] 54.8% | [4] 17.9% | [5] 33.6% | [6] 59.9%
